Screening data: PubChem BioAssay, The Scripps Research Institute Molecular Screening Center
GPR151 ag: activators of human GPR151, primary screen, cell-based, PathHunter beta-arrestin, luminescence; G-protein coupled receptor 151 (Homo sapiens), Q8TDV0; hit rate 1% among 650,000; activation, % at 11.2 µM; PathHunter beta-arrestin GPR151 cells; in the data active means activation above about 4.9%
Target sequence (Q8TDV0 whole entry, looked up): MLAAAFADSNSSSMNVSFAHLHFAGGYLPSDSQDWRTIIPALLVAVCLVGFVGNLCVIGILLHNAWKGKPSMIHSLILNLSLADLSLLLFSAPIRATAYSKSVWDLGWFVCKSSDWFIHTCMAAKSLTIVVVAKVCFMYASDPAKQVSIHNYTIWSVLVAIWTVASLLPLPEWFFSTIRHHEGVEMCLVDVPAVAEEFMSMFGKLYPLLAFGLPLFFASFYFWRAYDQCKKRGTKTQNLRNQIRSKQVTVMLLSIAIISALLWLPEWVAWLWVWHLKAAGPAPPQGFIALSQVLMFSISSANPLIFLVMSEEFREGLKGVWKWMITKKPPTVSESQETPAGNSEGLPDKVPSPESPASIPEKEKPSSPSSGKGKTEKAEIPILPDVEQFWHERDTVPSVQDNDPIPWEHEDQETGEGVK
MITF primary: MITF inhibitors, primary screen, biochemical, AlphaScreen, human; AID 1259374, 2018; hit rate 0.91% among 650,000; AlphaScreen MITF homodimerization, bead proximity signal; inhibition, % at 2.6 µM; in the data active means inhibition above about 50%
FBW7 activator: FBW7 E3 ligase activators, primary screen, biochemical, AlphaScreen, human; F-box/WD repeat-containing protein 7 (Homo sapiens), Q969H0; AlphaScreen FBW7–phospho-cyclin E peptide binding, activator screen; normalized activity (activation), % at 26.1 µM; hit rate 0.13% among 650,000; AID 1259310, 2017; in the data active means normalized activity above about 1.9%;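 further: purified mutant Fbw7 with reduced substrate affinity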
TEAD-YAP inh: TEAD-YAP interaction inhibition, primary screen, TEAD-YAP interaction inhibitor project, luminescence, HEK-TIYL cells. TEAD-Gal4/YAP UAS-luciferase luminescence. AID 1259422, 2018. hit rate 1.4% among 640,000. inhibition, % at 9.12 µM; in the data active means inhibition above about 32%
MITF inh conf: MITF inhibitors, retest of hits, confirmation, biochemical, AlphaScreen, triplicate; shares compounds with MITF primary; AlphaScreen MITF homodimerization, biotin/His-MITF beads; inhibition, % at 2.6 µM; hit rate 16% among 4,700; AID 1259372, 2018;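 active means inhibition above a cutoff derived from the DMSO control wells, cut at about 28% in these data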;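 further: inhibitors lower the bead chemiluminescence by keeping MITF from dimerizing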
AlphaScreen DR: AlphaScreen optical interference compounds, dose response, counter-screen, biochemical, HTS | hit rate 6% among 480 | AID 1259373, 2018 | IC50, µM | shares compounds with MITF primary | AlphaScreen optical interference counterscreen, cell-free; call rule not given here
AlphaScreen intf2: AlphaScreen optical interference compounds, counter-screen for MITF inhibitor project, biochemical, triplicate; hit rate 7.6% among 4,700; shares compounds with MITF primary; LysRS AlphaScreen counterscreen, signal interference; inhibition, % at 2.6 µM;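 active means inhibition above a cutoff derived from the DMSO control wells, cut at about 30% in these data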
Each line names hits and unclear results; the compound was inactive in the other large screens (follow-up assays come after a bar, where shown); ! = not active in a repeat. Rows were chosen to be rich in hits. Some 3.4% of all compounds tested hit in one or more screens of this group.

CCCS(=O)(=O)N1CCN(CC(=O)c2cccs2)CC1	MITF primary 67 | MITF inh conf inactive | AlphaScreen intf2 inactive
COc1cc(OC)c(OC)cc1CN1CCC(O)CC1	none
O=C(CN1C(=O)/C(=C/c2ccccc2F)Sc2ccccc21)N1CCOCC1	none
COc1ccc(OCC(O)CN2CCCC2)cc1 (centres undefined)	MITF primary 55 | MITF inh conf inactive | AlphaScreen intf2 inactive
Cc1cc(OCCOCCNCCN)cc(C)c1Cl	none
CC(C)(C)c1nnc(NC(=O)CN2C(=O)C3C4C=CC(C4)C3C2=O)s1 (centres undefined)	MITF primary 67.6 | MITF inh conf inactive | AlphaScreen intf2 inactive
O=C(C1CCN(Cc2ccccc2)CC1)N1CCN(Cc2ccccc2)CC1	MITF primary 55 | MITF inh conf inactive | AlphaScreen intf2 inactive
CCOc1ncccc1C(=O)Nc1ccc(OC)cc1	none
COCCNC(=O)c1cn(C2CCCCC2)c(=O)c2c1c1ccccc1n2C	none
CC1CCCCN1C(=O)CN1CCN(c2ncccn2)CC1 (centres undefined)	MITF primary 54 | MITF inh conf inactive | AlphaScreen intf2 inactive
CCN1CCN(CCOCCOc2ccccc2)CC1	MITF primary 54 | MITF inh conf inactive | AlphaScreen intf2 inactive
Cc1n[nH]c(=O)nc1N1CCCC(C)C1 (centres undefined)	none
COc1ccc(CCNC(=O)c2sc3ncnc(N4CCCCC4)c3c2C)cc1OC	none
CCOC(=O)C1=C(C)NC2=C(C(=O)CCC2)C1c1ccc2c(c1)OCCO2 (centres undefined)	none
CCOC(=O)c1sc(NC(=O)CN2C(C)CCCC2C)c(C(=O)OCC)c1C (centres undefined)	MITF primary 58 | MITF inh conf inactive | AlphaScreen intf2 inactive
CCN1CCN(CC(=O)c2ccc(Cl)s2)CC1	MITF primary 74.3 | MITF inh conf inactive | AlphaScreen intf2 inactive
CC(=O)N1CCN(c2ccc(NC(=O)c3ccccc3)cc2)CC1	none
COc1cc(Nc2nc(Nc3cccnc3)nc3c2ncn3-c2ccsc2)cc(OC)c1OC	none
COc1ccccc1NC(=O)CC(NCc1ccccn1)C(=O)O (centres undefined)	MITF primary 100 | MITF inh conf 106 | AlphaScreen intf2 100
O=C(COC(=O)c1ccc(O)cc1)NC1CCCCC1	MITF primary 59 | MITF inh conf inactive | AlphaScreen intf2 inactive
Cc1cn2c(=O)c(C(=O)N(C)CC(=O)N(C)C)cnc2s1	none
CC(=O)OC(COc1cccc2ccccc12)Cn1cnc2ccccc21 (centres undefined)	none
CCN1CCN(CC(=O)Nc2ccc(F)cc2)CC1	MITF primary 82.9 | MITF inh conf inactive | AlphaScreen intf2 inactive
COc1ccc2[nH]c(=O)c(CN(C(C)=O)c3ccc(C)cc3)cc2c1	none
COc1cccc(C(=O)O/N=C(\N)c2ccc([N+](=O)[O-])cc2)c1OC	none
C/C(=N\NC(=O)C1COc2ccccc2O1)c1ccccc1 (centres undefined)	none
CCOc1ccc(S(=O)(=O)Nc2cc3c(C(=O)OC)c(C)oc3c3ccccc23)cc1	TEAD-YAP inh 63
CC(=O)N(C)c1ccc(OCC(O)CN2CCN(C)CC2)cc1 (centres undefined)	MITF primary 60 | MITF inh conf inactive | AlphaScreen intf2 inactive
Cc1ccc(C(C)(C)C)c(OCCOCCn2cncn2)c1	MITF primary 78 | MITF inh conf inactive | AlphaScreen intf2 inactive
O=C(Nc1ccc(N2CCOCC2)cc1)NC1CCCCC1	MITF primary 72 | MITF inh conf inactive | AlphaScreen intf2 inactive
CC(C)(C)c1csc(CN2CCN(CC(=O)N3CCOCC3)CC2)n1	MITF primary 54 | MITF inh conf inactive | AlphaScreen intf2 inactive
CCOC(=O)C1CCN(Cc2cccc(OC)c2OC)CC1	none
Nc1ccc(C(=O)O)c(O)c1	MITF primary 87.5! | MITF inh conf 71.7 | AlphaScreen DR inactive | AlphaScreen intf2 inactive
OCCNCCCCOc1ccc(Cl)c(Cl)c1	MITF primary 58 | MITF inh conf inactive | AlphaScreen intf2 inactive
CCN1CCN(CCOc2cccc(Br)c2)CC1	MITF primary 68.0 | MITF inh conf inactive | AlphaScreen intf2 inactive
Cc1ccc(-c2nc3ccccc3s2)cc1[N+](=O)[O-]	none
CCSCCOC(=O)C1=C(C)NC2=C(C(=O)C(C(=O)OC)C(C)C2)C1c1cccc(OCc2ccccc2)c1 (centres undefined)	MITF primary 71.1 | MITF inh conf inactive | AlphaScreen intf2 inactive
CCOC(=O)c1c(NC(=O)c2cc(-c3ccccc3C)nc3ccccc23)sc2c1CCCCCC2	MITF primary 68.7 | MITF inh conf inactive | AlphaScreen intf2 inactive
O=C(Nc1nnc(-c2ccccc2Cl)s1)C1CCCN(C(=O)NC2CCCCC2)C1 (centres undefined)	none
CN(C)CCN(C)Cc1ccc(N(C)C)cc1	none
CC1CC(OCC(O)CN2CCc3ccccc3C2)CC(C)(C)C1 (centres undefined)	none
O=C1c2ccccc2NC(c2ccc3c(c2)OCO3)N1Cc1ccccc1 (centres undefined)	none
Cc1cc(C)c2c(N)c(C(=O)Nc3ccccn3)sc2n1	TEAD-YAP inh 95
CCc1cccc(Nc2c(-c3ccc(OC)cc3)c(=O)c2=O)c1	none
Cc1ccccc1CN1CCN(C2CCCC2)CC1	MITF primary 57 | MITF inh conf inactive | AlphaScreen intf2 inactive
CC1CCN(C(=O)Oc2ccccc2)CC1	none
O=c1[nH]nc(-c2cccnc2)n1C1CCCCC1	none
OCCNc1nc(Cl)ncc1F	none
COc1cc(OC)c(OC)cc1/C=N/n1c(C)nnc1-n1nc(C)cc1C	none
O=C(c1cnn(-c2ccccc2)n1)N1CCN(c2cc(N3CCCCC3)ncn2)CC1	none
NC(=O)c1sc2nc3c(c(-c4ccco4)c2c1N)CC/C3=C\c1ccco1	MITF primary 117.1 | MITF inh conf 110.4 | AlphaScreen intf2 89.6
Cc1cccc(-n2nnc(C(=O)NCc3ccccc3)c2N)c1	none
O=C(NCc1nnc(SCC(=O)N2CCc3ccccc32)o1)c1ccccc1	none
CC(=O)Nc1ccc(NC(=S)NC(=O)c2cccc(Cl)c2)cc1	none
c1coc(CNc2ccc3ncc(-c4ccco4)n3n2)c1	MITF primary 55.6 | MITF inh conf 84.0 | AlphaScreen DR inactive | AlphaScreen intf2 inactive
COC(=O)C1Sc2[nH]c(=O)sc2C(c2cccc([N+](=O)[O-])c2)C1C(=O)OC (centres undefined)	none
COc1cc(CNCc2ccccc2C(F)(F)F)cc(OC)c1OC	MITF primary 65 | MITF inh conf inactive | AlphaScreen intf2 inactive
